# Results as given in PubChem BioAssay AID720565 (National Center for Advancing Translational Sciences (NCATS), 2013).
# Results filed as inconclusive are left out. The source made the active and inactive calls. Calls come from the whole dose curve; as a rule, active = well fitted activation curve with a large enough effect; inconclusive = small, poorly fitted or top-dose-only effect; inactive = no such curve, though single readings can be large or run the other way.
# Experiment: qHTS for small molecules that induce genotoxicity in ELG1 expressing cells: Confirmatory Assay for Cherry-picked Compounds; note: nearly all actives have a fitted effect of over 35% in size
# Conditions: ELG1-luciferase reporter cells, luminescence, 16 h; series mostly up to 46.1 µM
# How it was run: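 Cells carrying the ELG1-luciferase reporter were exposed to compound for 16 hr at 37 C, 5% CO2, at 2,000 cells per well. Rise in luciferase activity, read with ONE-Glo after 30 min at room temperature, indicates genotoxic stress.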
# Potency is the fitted concentration of half-maximal effect.
row,SMILES,Potency
1,Cc1c(C(=O)Nc2nccs2)oc2ccc(Br)cc12,11.2 µM (active)
2,CN(C)c1ccc(C=Nc2cncc3ccccc23)cc1,0.889 µM (active)
3,ICC[n+]1csc2ccccc21,14.1 µM (active)
4,C(=C\c1ccc2ccccc2n1)/c1cccnc1,0.25 µM (active)
5,O=C(OCC(=O)N1CCc2ccccc2C1)c1c(F)cccc1Cl,9.96 µM (active)
6,CCOc1ccc2oc(C(=O)Nc3nccs3)c(C)c2c1,2.23 µM (active)
7,Clc1ccc(-c2cnnc(-c3ccccn3)n2)cc1,14.1 µM (active)
8,CN(C)c1ccc(/C=C/c2ccc3ccccc3[n+]2[O-])cc1,0.0792 µM (active)
9,COc1ccc([C@H]2Cc3cc(O)cc(O)c3C(=O)O2)cc1O,11.2 µM (active)
10,Cc1ccc2nc3sc(C(=O)NCc4ccco4)cc3cc2c1,7.05 µM (active)
11,CC(=O)NC12CC3CC(C1)CC(C(=O)OCC(=O)c1cc(C)n(C)c1C)(C3)C2,2.81 µM (active)
12,COc1ccccc1/C=C/c1nc2ccccc2s1,3.97 µM (active)
13,O=C(CSc1nnc(-c2ccc(O)cc2)o1)Nc1ccccc1Br,14.1 µM (active)
14,Cc1ccnc(NC(=S)N2CCN(c3ccc(N)cc3)CC2)c1,14.1 µM (active)
15,CC(C)C(=O)SCCCCCCC(=O)Nc1nc(-c2ccccc2)cs1,12.5 µM (active)
16,Nc1ccc(/C=C/c2ccc3cccnc3c2)cc1,0.5 µM (active)
17,CC(=O)Nc1ccc(/C=C/c2sc3ccccc3[n+]2CCCCI)cc1,22.3 µM (active)
18,Cc1cc(C(=O)COC(=O)c2ccc(F)cc2)c(C)n1C,2.23 µM (active)
19,COc1ccc(-c2nc(-c3cccnc3)no2)cc1,3.97 µM (active)

row,SMILES,Potency
1,O=C1CCc2cc(NS(=O)(=O)c3ccccc3)cc3c2N1CCC3,inactive
2,Cc1ccc2c(c1)C/C(=C/c1ccc(N(C)C)cc1)C2=O,7.05 µM (active)
3,Cc1ccc(NC(=O)c2ccc(OC(=O)c3cc4ccccc4o3)cc2)cc1,8.89 µM (active)
4,COc1cccc(NC(=O)COC(=O)c2sccc2C)c1,11.2 µM (active)
5,COc1cccc(/C=C/C(=O)OCC(=O)c2ccccc2)c1OC,3.53 µM (active)
6,COc1ccc2c(C)cc(SCC(=O)N3CCOCC3)nc2c1,inactive
7,COc1ccc(/C=C2\Oc3ccccc3C2=O)cc1,0.996 µM (active)
8,O=S(=O)(c1ccc2ccccc2c1)N1CCN(S(=O)(=O)c2c(F)cccc2F)CC1,14.1 µM (active)
9,COc1cc2cc(C)c(SCC(=O)N3CCOCC3)nc2cc1OC,inactive
10,CCn1c(=O)n(CC)c2cc(S(=O)(=O)N3CCCCC3)c(C)cc21,inactive
11,CCOC(=O)c1c(C)[nH]c(C(=O)NNC(=O)c2ccccc2F)c1C,12.5 µM (active)
12,CC(=O)N(C)c1ccc(/C=C2\C=Cc3ccccc32)cc1,0.561 µM (active)
13,CN(C)c1ccc(/C=C2\CCc3ccccc32)cc1,1.58 µM (active)
14,CCOC(=O)c1cc(-c2ccc([N+](=O)[O-])cc2)nc2c1c(=O)[nH]c(=O)n2Cc1ccccc1,11.2 µM (active)
15,Cn1cccc1C(=O)OCC(=O)Nc1sccc1C#N,15.8 µM (active)
16,COCC(C)n1c(C)cc(C(=O)COC(=O)c2cc(=O)[nH]c3ccccc23)c1C (stereo not drawn),2.23 µM (active)
17,CN(C)c1cccc(C(=O)NNC(=O)CN2C(=O)C3CC=CCC3C2=O)c1 (stereo not drawn),7.91 µM (active)
18,CN(Cc1ccco1)c1ncnc2ccc(-c3cccc(Cl)c3)cc12,inactive
19,CC1CCc2nc(-c3cc4ccc(O)cc4oc3=O)sc2C1 (stereo not drawn),1.26 µM (active)
